PubChem BioAssay (NCI)
About 83,000 compounds went through this panel and 20% of them were active in at least one assay; those are over-represented in the sample as a whole.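 Each cell line was grown in a 96-well plate and treated with one concentration of compound for 48 hours. Values below 10 were considered active.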

Experiments:
Assay in all cases: NCI-60 one-dose screen, 48 h (100 = growth as untreated, 0 = no growth, -100 = all killed)
HCT-15 colon = details: 10 µM
HT29 colon = details: 10 µM
SNB-75 CNS = details: 10 µM
SNB-19 CNS = details: 10 µM
U251 CNS = details: 10 µM
PC-3 prostate = details: 10 µM
SK-MEL-5 melanoma = details: 10 µM
UACC-62 melanoma = details: 10 µM unless noted
LOX IMVI melanoma = details: 10 µM
SK-MEL-28 melanoma = details: 10 µM
SK-MEL-2 melanoma = details: 10 µM
EKVX NSCLC = details: 10 µM
SN12C renal = details: 10 µM
UO-31 renal = details: 10 µM
ACHN renal = details: 10 µM
CAKI-1 renal = details: 10 µM
A498 renal = details: 10 µM
CCRF-CEM leukemia = details: 10 µM
MOLT-4 leukemia = details: 10 µM
TK-10 renal = details: 10 µM unless noted

Measured: growth

COC(=O)c1ccc(C(C)C)cc1
inactive: HCT-15 colon 96.2% | HT29 colon 107% | SNB-75 CNS 103% | SNB-19 CNS 103% | U251 CNS 98.6% | PC-3 prostate 90.6% | SK-MEL-5 melanoma 104% | UACC-62 melanoma 99.4% | LOX IMVI melanoma 95% | SK-MEL-28 melanoma 110% | SK-MEL-2 melanoma 116% | EKVX NSCLC 92.3% | SN12C renal 99.1% | UO-31 renal 97.4% | ACHN renal 101% | CAKI-1 renal 96.8% | A498 renal 129% | CCRF-CEM leukemia 83.9% | MOLT-4 leukemia 101%

Cc1cc(Cc2cc(C)c(N)cc2N)c(N)cc1N
inactive: HCT-15 colon 103% | HT29 colon 95.9% | SNB-75 CNS 91.4% | SNB-19 CNS 96.3% | U251 CNS 88.9% | PC-3 prostate 85.4% | SK-MEL-5 melanoma 91.9% | UACC-62 melanoma 95.5% | LOX IMVI melanoma 87.3% | SK-MEL-28 melanoma 112% | SK-MEL-2 melanoma 96.7% | EKVX NSCLC 109% | SN12C renal 88.3% | UO-31 renal 77.2% | TK-10 renal 146% | ACHN renal 98.8% | A498 renal 98.8% | CCRF-CEM leukemia 96.8% | MOLT-4 leukemia 73.2%

CC(O)COc1ccc(-c2ccccc2)cc1 (centres undefined)
inactive: HCT-15 colon 96.3% | HT29 colon 116% | SNB-75 CNS 102% | SNB-19 CNS 98.4% | U251 CNS 99.7% | PC-3 prostate 101% | SK-MEL-5 melanoma 99.1% | UACC-62 melanoma 92.4% | LOX IMVI melanoma 101% | SK-MEL-28 melanoma 103% | SK-MEL-2 melanoma 108% | EKVX NSCLC 93.6% | SN12C renal 101% | TK-10 renal 106% | ACHN renal 103% | CAKI-1 renal 91.9% | A498 renal 78.7% | CCRF-CEM leukemia 95.4% | MOLT-4 leukemia 121%

Oc1ccccc1O
inactive: HCT-15 colon 95.6% | HT29 colon 92.1% | SNB-75 CNS 89.4% | SNB-19 CNS 80.2% | U251 CNS 82.7% | PC-3 prostate 87.4% | SK-MEL-5 melanoma 89.3% | UACC-62 melanoma 86.8% | LOX IMVI melanoma 85.3% | SK-MEL-28 melanoma 101% | SK-MEL-2 melanoma 90.1% | EKVX NSCLC 109% | SN12C renal 83.8% | TK-10 renal 80.8% | ACHN renal 92.4% | CAKI-1 renal 93.9% | A498 renal 87.9% | CCRF-CEM leukemia 27.1% | MOLT-4 leukemia 74.4%

CCCCCCCCOC(=O)c1ccccn1
inactive: HCT-15 colon 97.3% | HT29 colon 96.2% | SNB-75 CNS 84.4% | SNB-19 CNS 105% | U251 CNS 110% | PC-3 prostate 97.4% | SK-MEL-5 melanoma 104% | UACC-62 melanoma 99.4% | LOX IMVI melanoma 91.7% | SK-MEL-28 melanoma 107% | SK-MEL-2 melanoma 103% | EKVX NSCLC 107% | SN12C renal 96.4% | TK-10 renal 102% | ACHN renal 103% | CAKI-1 renal 111% | A498 renal 104% | MOLT-4 leukemia 116%
